Assay outcomes deposited in PubChem BioAssay by National Center for Advancing Translational Sciences (NCATS).
Rows were chosen to be rich in hits. Some 6.1% of all compounds tested hit in one or more screens of this group.
DRD3 agonist – agonists of human D3 dopamine receptor. actives 0.58% (n = 410,000). max activation, %. D3R DiscoveRx beta-arrestin cells, luminescence, 90 min. P35462; in the data active means max activation above about 30%
Target sequence (P35462 whole entry, looked up): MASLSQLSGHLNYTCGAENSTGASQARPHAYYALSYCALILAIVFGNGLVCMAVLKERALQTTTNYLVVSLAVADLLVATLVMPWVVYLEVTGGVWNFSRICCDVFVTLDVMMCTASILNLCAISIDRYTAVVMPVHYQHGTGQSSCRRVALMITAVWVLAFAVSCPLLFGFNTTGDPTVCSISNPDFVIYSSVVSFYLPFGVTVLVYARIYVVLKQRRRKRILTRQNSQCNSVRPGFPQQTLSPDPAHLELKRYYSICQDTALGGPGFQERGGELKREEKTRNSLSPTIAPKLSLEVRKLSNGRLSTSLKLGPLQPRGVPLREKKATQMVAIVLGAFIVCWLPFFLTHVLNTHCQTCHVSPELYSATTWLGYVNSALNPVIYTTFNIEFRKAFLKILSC
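Agonist-mode cell screen: cells plated at 1500/well and incubated overnight at 37 °C, then exposed to library compounds for 90 min at 37 °C. Detection reagent was added for 30–60 min at room temperature, and luminescence was read.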
D1 agonist – agonists of human D1 dopamine receptor | P21728 | HEK293 T-REx D1 cells, calcium flux, agonist mode | activation, % at 2 µM | actives 1% (n = 360,000) | AID 504660; in the data active means activation above about 30%
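Tetracycline-induced HEK293 TREx D1 cells, force-coupled to calcium signalling, were dye-loaded with a no-wash calcium kit. Compound was pin-added after a 10 s baseline. Fluorescence was read kinetically at 1 cycle/s for 180 s, with calcium rises flagged as agonism.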
D1 antagonist – antagonists of human D1 dopamine receptor | HEK293 TREx D1 cells, calcium flux, dopamine EC80; active compounds read low | P21728 | actives 3.2% (n = 360,000) | activity change, negative = inhibition, % at 10 µM; in the data active means activity change below about -30%
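Tetracycline-induced HEK293 Trex D1 cells, force-coupled to calcium, dye-loaded; compounds added and read 180 s, then EC80 dopamine added and calcium flux tracked kinetically another 180 s.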
DRD3 antagonist – antagonists of human D3 dopamine receptor. P35462. D3R cells, DiscoveRx beta-arrestin luminescence, antagonist mode; active compounds read low. actives 2.5% (n = 360,000). max response, negative = inhibition, %; in the data active means max response below about -50%; inconclusive means no clear call, values can overlap the other calls
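Cells plated overnight at 1500 cells/well, then exposed to library compounds with dopamine controls for 90 minutes at 37 degrees C. DiscoveRx reagent added for 30–60 minutes at room temperature; luminescence read, quantitative HTS format.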
D1 PAM – enhances dopamine response at the human D1 receptor | AID 504651 | HEK293 TREx D1 cells, calcium flux, dopamine EC20 potentiation | potentiation, % at 10 µM | actives 0.036% (n = 360,000); in the data active means potentiation above about 30%
A number is an active result; ! = a repeat was not active.

Screening COC(=O)c1ccc(/C=C/c2ccc3cccc(OC)c3n2)cc1 returned DRD3 agonist 31, D1 agonist inactive, D1 antagonist inactive, DRD3 antagonist inactive and D1 PAM inactive.
Screening CCOC(=O)c1c(NC(=O)c2ccc(S(=O)(=O)N(CC(C)C)CC(C)C)cc2)sc2c1CCN(CC)C2 returned DRD3 agonist inactive, D1 agonist inactive, D1 antagonist inactive and D1 PAM inactive.
Screening Cc1ccc(-n2nc3c(c2NC(=O)c2ccc4c(c2)OCO4)CS(=O)C3)c(C)c1 (stereo unspecified) returned DRD3 agonist inactive, D1 agonist inactive, D1 antagonist -52, DRD3 antagonist inactive and D1 PAM inactive.
For COc1cccc(-c2nc(CS(=O)(=O)CC(=O)NCC(C)c3ccccc3)c(C)o2)c1 (stereo unspecified) the results were DRD3 agonist inactive, D1 agonist 69.6, D1 antagonist inactive, DRD3 antagonist inactive and D1 PAM inactive.
For COc1ccc(-n2cc(CNC3CCC(O)CC3)c(-c3cccc(F)c3)n2)cc1 (stereo unspecified) the results were DRD3 agonist inactive, D1 agonist 36, D1 antagonist inactive, DRD3 antagonist inactive and D1 PAM inactive.
Screening CCOc1ccc(NC(=O)Nc2cc(OCC(F)(F)F)cc(OCC(F)(F)F)c2)cc1 returned DRD3 agonist inactive, D1 agonist inactive, D1 antagonist -37, DRD3 antagonist inactive and D1 PAM inactive.
CCOC(=O)c1c(C)oc2nc(C)nc(N(C)Cc3ccccc3)c12 was read as DRD3 agonist inactive, D1 agonist inactive, D1 antagonist inactive and D1 PAM inactive.
Screening COc1ccc(NC(=O)c2cccc(N3C(=O)C4C5C=CC(C6CC56)C4C3=O)c2)c(OC)c1 (stereo unspecified) returned DRD3 agonist inactive, D1 agonist inactive, D1 antagonist -39, DRD3 antagonist inactive and D1 PAM inactive.
CN(C)CC/C=C1/c2ccccc2CSc2ccccc21 was read as DRD3 agonist inactive.
For O=C(NC(c1ccc(Cl)cc1)c1ccsc1)C1CCN(Cc2ccc(Oc3ccccc3)cc2)CC1 (stereo unspecified) the results were DRD3 agonist inactive and DRD3 antagonist -64.
CCN(CC)C(=O)C1CCCN(Cc2sccc2C)C1 (stereo unspecified) was read as DRD3 agonist inactive, D1 agonist inactive, D1 antagonist inactive, DRD3 antagonist -63 and D1 PAM inactive.
CCOc1ccc(CNc2ccc(N3CCN(Cc4ccccc4)CC3)cc2)cc1 was read as DRD3 agonist inactive, D1 agonist inactive, D1 antagonist inactive, DRD3 antagonist -62.2 and D1 PAM inactive.
COC(=O)c1ccc(NC(=O)CC2C(=O)N(c3cccc(OC)c3)C(=O)N2Cc2ccco2)cc1 (stereo unspecified) was read as DRD3 agonist inactive, D1 agonist inactive, D1 antagonist inactive and D1 PAM inactive.
CCN(C#N)c1nc(NC(C)C)nc(NC(C)C)n1 was read as DRD3 agonist 32, D1 agonist inactive, D1 antagonist inactive, DRD3 antagonist inactive and D1 PAM inactive.
Cc1csc(SC(C)C(=O)Nc2ccc(S(=O)(=O)N3CCCC3)cc2)n1 (stereo unspecified) was read as DRD3 agonist inactive, D1 agonist inactive, D1 antagonist -40.2, DRD3 antagonist inactive and D1 PAM inactive.
For COC(=O)c1sccc1NC(=O)CSc1ccccc1NS(=O)(=O)c1ccc(Cl)cc1 the results were DRD3 agonist inactive and DRD3 antagonist -59.
Cc1ccc(SCCOCCN2CCOCC2)cc1 was read as DRD3 agonist inactive, D1 agonist inactive, D1 antagonist inactive, DRD3 antagonist inactive and D1 PAM inactive.
Screening CCc1ccc(S(=O)(=O)Nc2ccc3oc(C)c(C(=O)OCCOC)c3c2)cc1 returned DRD3 agonist inactive, D1 agonist inactive, D1 antagonist -43 and D1 PAM inactive.
`Cc1ccc(CN(C(=O)COc2ccc(Br)cc2)c2ccccn2)o1` gave DRD3 agonist inactive, D1 agonist inactive, D1 antagonist inactive and D1 PAM inactive.
`O=C(Nc1ccc(Cl)cc1)Nc1cc([N+](=O)[O-])ccc1F` gave DRD3 agonist inactive, D1 agonist inactive, D1 antagonist -37, DRD3 antagonist inactive and D1 PAM inactive.
Cc1nc2sccn2c(=O)c1S(=O)(=O)NCC1CCN(Cc2ccccc2Cl)CC1 was read as DRD3 agonist inactive, D1 agonist inactive, D1 antagonist -66, DRD3 antagonist inactive and D1 PAM inactive.
`Cc1ccc(C)c(NC(=O)CCN2C(=O)c3ccccc3Sc3ncccc32)c1` gave DRD3 agonist inactive, D1 agonist inactive, D1 antagonist inactive and D1 PAM inactive.
Screening O=S(=O)(c1ccc2c(c1)OCCO2)N1CCN(S(=O)(=O)c2cccc(Cl)c2F)CC1 returned D1 agonist inactive, D1 antagonist inactive and D1 PAM inactive.
For Cn1ccc2c(OCC(=O)Nc3ccc(OC(F)(F)F)cc3)cccc2c1=O the results were DRD3 agonist inactive, D1 agonist inactive and D1 PAM inactive.
Screening O=C(O)c1ccc(CSc2nc3ccccc3[nH]2)cc1 returned DRD3 agonist inactive, D1 agonist inactive, D1 antagonist inactive, DRD3 antagonist inactive and D1 PAM inactive.
`C1CCN(CCCNC2C3CC4CC(C3)CC2C4)C1` (stereo unspecified) gave DRD3 agonist inactive, D1 agonist inactive, D1 antagonist inactive, DRD3 antagonist -53 and D1 PAM inactive.
`CCc1ccc(C2C(C#N)=C(N)SC(N)=C2C#N)cc1` gave DRD3 agonist inactive, D1 agonist 30, D1 antagonist inactive, DRD3 antagonist inactive and D1 PAM inactive.
`OC(c1ccc(CN2CCCCC2)cc1)c1ncc(-c2ccccc2)[nH]1` (stereo unspecified) gave DRD3 agonist inactive and DRD3 antagonist -107.
Screening Cc1ccc(CNC(=O)C(C)OC(=O)c2ccco2)cc1 (stereo unspecified) returned DRD3 agonist inactive, D1 agonist inactive, D1 antagonist inactive, DRD3 antagonist inactive and D1 PAM inactive.
For COc1ccccc1Cc1nc2ccccc2nc1SCC(=O)N1CCC(C)CC1 the results were DRD3 agonist inactive, D1 agonist inactive, D1 antagonist inactive and D1 PAM inactive.
Screening CN1C[C@H]2c3ccccc3Oc3ccc(Cl)cc3[C@@H]2C1 returned DRD3 agonist inactive.
For CC1=C(c2ccc(Cl)cc2)S(=O)(=O)NC1=NCCCN1CCN(c2cc(C)ccc2C)CC1 the results were DRD3 agonist inactive, D1 agonist inactive, D1 antagonist inactive and D1 PAM inactive.
`CCOc1ccc(-n2nc3ccc(NC(=O)COc4ccc(OC)cc4)cc3n2)cc1` gave DRD3 agonist inactive, D1 agonist inactive, D1 antagonist inactive and D1 PAM inactive.
